Experimental data: ChEMBL document CHEMBL4513149, “CO-ADD screening of MMV (CH) - MMV compounds” (2021)
Measured potencies and affinities stand elsewhere.

Assays:
[1] = tested on: Klebsiella pneumoniae; conditions: Concentration 20 uM; ASSAY_TEST Inhibition of Bacterial Growth; detection method Absorption (OD600); MEDIA CAMHB; plate type 384well; NBS; CORNING #3640; time 18 hr
[2] = tested on: Candida albicans; conditions: 20 µM
[3] = tested on: Cryptococcus neoformans; conditions: Concentration 20 uM; ASSAY_TEST Inhibition of Fungal Growth; detection method Resazurin; Absorption (OD600-OD570); plate type 384well; NBS; CORNING #3640

| SMILES | Inhibition [1] | Inhibition [2] | Inhibition [3] |
| --- | --- | --- | --- |
| CCc1nc2ccc(Cl)cn2c1C(=O)NCc1ccc(N2CCC(c3ccc(OC(F)(F)F)cc3)CC2)cc1 [TELACEBEC] | 18.33% | 2.34% | -3.29% |
| Cc1cc2ccccc2n1CC(=O)N1CC(C(=O)N2CCCCC2)Oc2ccccc21 (stereo not drawn) | 14.31% | 4.16% | -5.34% |
| COc1ccc(N(CCc2cccc(C)n2)C(C)=O)cc1 | 13.85% | 2.97% | -4.26% |
| CN(C(=O)c1cc2c(-c3cncnc3)cccc2[nH]1)c1ccccc1 | 10.84% | 6.97% | -9.57% |
| COc1ccc(-c2nc(-c3cccc(NC(=O)Cc4ccc(F)cc4)c3)no2)cc1OC | 13.72% | 23% | -5.03% |
| COc1ccc(-c2onc(C(F)(F)F)c2-c2ccc(Cl)cc2)c(O)c1 | 9.85% | 2.64% | 8.78% |
| CCCc1ccc(S(=O)(=O)Nc2ccc(CN3CCN(CC4CC4)CC3)cc2)cc1 | 16.66% | 4.6% | -0.39% |
| CCOc1ccc2cc(-c3nn(CC4CCN(C)CC4)c4ncnc(N)c34)ccc2c1.Cl | 14.21% | 4.38% | -9.79% |
| c1ccc(Oc2ccc(-c3cc(CN4CCOCC4)[nH]n3)cc2)cc1 | 7.99% | 4.1% | -6.41% |
| CC(C)C(NC(=O)Cc1cccc2ccccc12)C(=O)Nc1cccc(C#N)c1 (stereo not drawn) | 13.86% | 6.6% | -4.4% |
| Cl.O[C@@H](c1cc(C(F)(F)F)nc2c(C(F)(F)F)cccc12)[C@H]1CCCCN1 | -6.56% | 6.48% | 1.73% |
